High-throughput results deposited in PubChem BioAssay by several laboratories.
MRP resist rev – compounds reversing MRP-mediated drug resistance. H69AR cells + 2 uM doxorubicin, CellTiter-Glo, 72 h. differential viability (reversal), % at 10 µM. hit rate 0.04% among 85,000. AID 602;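 active = viability drop by adding the cancer drug above about 55%, with treated viability meeting a 40% cutoff, limit read from the data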;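 also: larger differential means the compound sensitizes cells more to doxorubicin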
sEH inh – inhibitors of human soluble epoxide hydrolase; P34913; recombinant human sEH enzymatic activity assay; inhibition, % at 2 µM; hit rate 0.34% among 91,000; AID 707; in the data active = inhibition above about 80%
Target sequence (P34913 whole entry, looked up): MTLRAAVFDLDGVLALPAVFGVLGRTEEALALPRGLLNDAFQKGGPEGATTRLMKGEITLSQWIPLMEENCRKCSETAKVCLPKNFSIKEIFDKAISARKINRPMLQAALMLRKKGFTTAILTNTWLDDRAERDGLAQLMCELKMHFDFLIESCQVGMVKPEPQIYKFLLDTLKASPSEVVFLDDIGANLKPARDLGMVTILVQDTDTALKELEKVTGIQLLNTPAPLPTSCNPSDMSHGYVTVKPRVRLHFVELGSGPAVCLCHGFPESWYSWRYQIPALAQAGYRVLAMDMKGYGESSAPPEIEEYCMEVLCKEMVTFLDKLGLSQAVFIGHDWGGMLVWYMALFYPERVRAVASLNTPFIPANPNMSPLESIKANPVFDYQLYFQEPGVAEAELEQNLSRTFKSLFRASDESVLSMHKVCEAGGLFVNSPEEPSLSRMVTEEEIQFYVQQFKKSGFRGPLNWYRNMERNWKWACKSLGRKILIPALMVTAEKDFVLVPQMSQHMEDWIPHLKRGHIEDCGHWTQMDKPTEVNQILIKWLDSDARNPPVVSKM
MRP-1 activ – activators of MRP-1; H69AR cells + doxorubicin, viability rescue, CellTiter-Glo; viability increase, % at 10 µM; hit rate 0.61% among 140,000; AID 799;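 active = viability gain under doxorubicin at or above a set limit, the compound median plus 3 SD, cut at about 4.7% in these data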;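 also: MRP-1 overexpressing cells given doxorubicin 25 µM after compound pretreatment; 18-22 h compound pretreatment then 72 h with doxorubicin before readout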
sEH act – increases human soluble epoxide hydrolase activity | P34913 | purified human sEH enzymatic activity, activator screen | activation, % at 2 µM | hit rate 0.04% among 91,000; in the data active = activation above about 37%
A number is an active result; n = inactive; x = no result given. Compounds with a hit are over-represented: about 0.76% of the library has one in this group of screens.

SMILES	MRP resist rev	sEH inh	MRP-1 activ	sEH act
CC1(C)CC(=O)C2=C(C1)NCN(Cc1ccccc1)C2	n	n	n	45.8
CC(C)CCC1CC(CSC(=N)N)OC1=O (stereo unspecified)	n	n	5.1	n
Cc1cccc(-n2c(N)cc(=O)nc2SCC(=O)Nc2nnc(CC(C)C)s2)c1	n	n	n	n
Cc1ccc(Cn2ccc(=O)c(Cc3c(Cl)cccc3Cl)c2C)cc1	x	90	n	n
O=C1CSC(=S)N1/N=C/C=C/c1ccccc1	x	x	n	x
NS(=O)(=O)c1ccc(NC(=O)C2CCCO2)cc1 (stereo unspecified)	n	n	n	n
COc1ccc(/C=N/NC(=S)Nc2cccc(C(=O)O)c2)cc1OC	x	x	n	x
CCC(=O)Nc1nc(C)c(-c2csc(Nc3ccc(S(=O)(=O)Nc4cc(C)on4)cc3)n2)s1	x	n	n	n
CCOC(=O)c1nn(-c2ccc(F)cc2)c2c1CC/C2=C/c1ccccc1	x	x	n	x
COc1ccc(CCn2c(-c3cc([N+](=O)[O-])cc([N+](=O)[O-])c3)nc3nc4ccccc4nc32)cc1OC	x	x	n	x
Cc1ccc(NC(=O)CC2SC(=O)N(c3ccccc3)C2=O)cc1 (stereo unspecified)	n	n	n	n
CCCC1S/C(=N/N=C/c2ccc(OC)cc2)N(Cc2ccc(OC)cc2)C1=O (stereo unspecified)	n	n	n	n
COc1ccccc1C1CN(c2ccc(F)cc2F)N=C1c1cccs1 (stereo unspecified)	n	n	n	38
O=C(Cc1ccc(-n2c(=O)[nH]c3ccsc3c2=O)cc1)N1CCN(c2ccc(Cl)cc2)CC1	x	x	5.0	x
Cc1ccccc1N1CCN(c2ccc(NC(=O)C3CCCCC3C(=O)O)cc2)CC1 (stereo unspecified)	x	x	n	x
COc1ccc(C2(CNC(=O)c3ccc(OCC(C)C)cc3)CCOCC2)cc1	x	x	n	x
CC1=C(C(=O)OCC(C)C)C(c2cccc(F)c2)N2C(=O)C(C)SC2=N1 (stereo unspecified)	n	n	n	n
Cc1cccc(NC(=O)CC2SC(=O)N(c3ccccc3)C2=O)c1 (stereo unspecified)	n	n	8.9	n
COc1ccc(OCC(=O)O/N=C(\N)Cc2cccs2)cc1	x	x	n	x
Oc1c(C(c2cccs2)N2CCOCC2)sc2ncnn12 (stereo unspecified)	n	n	n	n
CSc1nc2c(ccc3ccccc32)o1	n	n	4.9	n
O=C(Nc1ccc2c(c1)nc1n2CCN(Cc2ccccc2)C1)NC1CCCCC1	n	90.9	n	n
CNC[C@H](O)c1cccc(O)c1	n	x	n	x
O=C(c1ccc(CS(=O)(=O)c2ccc(Br)cc2)o1)N1CCN(C2CCCCC2)CC1	74	n	n	n
O=C(N/N=C/c1ccc(-c2ccc([N+](=O)[O-])cc2)o1)C(O)c1ccccc1 (stereo unspecified)	x	x	5.5	x
SMILES	MRP resist rev	sEH inh	MRP-1 activ	sEH act
COc1ccccc1C1CC(c2cccs2)=Nc2ccccc2S1 (stereo unspecified)	n	n	n	n
O=C1CSC(=S)N1N=C1CCCCCC1	x	x	5.9	x
CC1=C(C(=O)Nc2ccccc2C)C(c2ccc(C)o2)N2C(=O)CSC2=N1 (stereo unspecified)	n	n	7.3	n
CC1CC(C)CN(C(=S)Nc2ccc(SC(F)F)cc2)C1 (stereo unspecified)	x	x	5.0	x
O=S(=O)(/C=C/c1ccccc1)N1CCN(c2cccc(Cl)c2)CC1	n	n	n	38
CC1=C(C(=O)OC(C)C)C(c2cccc(F)c2)N2C(=O)C(C)SC2=N1 (stereo unspecified)	n	n	5.3	n
Cc1ccccc1C(=O)N1CCN(c2ccc(NC(=O)CSc3ccc(Cl)cc3)cc2)CC1	x	85.8	n	n
CC(=O)Nc1ccc2[nH]c(C)c(CC=C(Cl)Cl)c(=O)c2c1	n	n	6.8	n
CC12CCC(c3nnc(SCc4ccc(Cl)cc4)nc31)C2(C)C (stereo unspecified)	n	n	5.7	n
CCOc1ccccc1C(=O)OCC(=O)Nc1ccc(OC(F)F)cc1	x	n	14	n
COc1ccc2oc(C(=O)OCC(=O)NCCN3C(=O)CSC3=O)c(C)c2c1	x	x	n	x
N=c1oc2c3c4c(cc2cc1C(=O)Nc1ccccc1)CCCN4CCC3	x	n	6.4	n
CCC(=O)NC(NC(=S)Nc1ccc(S(N)(=O)=O)cc1)C(Cl)(Cl)Cl (stereo unspecified)	x	x	n	x
Cc1ccc(NC(=O)c2cc(N3C(=O)C=CC3=O)ccc2N2CCOCC2)cc1Cl	x	x	n	x
O=C1NC(=Nc2ccc(Cl)cc2)SC1Cc1cc(Cl)ccc1Cl (stereo unspecified)	x	x	6.9	x
CCSc1nnc(-c2ccc(C)cc2)c2ccccc12	x	x	5.6	x
CC(C)(C)c1cnnn1-c1ccc(NC(=O)c2ccc3c(c2)OCO3)cc1	n	93	n	n
COc1ccc(CNC(=O)/C=C/c2cc3c(cc2Br)OCO3)cc1	x	86	n	n
Cc1cc(NS(=O)(=O)c2ccc(Nc3nc(-c4sc(NC(=O)c5ccccc5)nc4C)cs3)cc2)no1	n	94	n	n
CC(=O)c1c(C)[nH]c(C(=O)NCc2ccccc2Cl)c1C	n	85	n	n
CCOc1ccc(C2NC(=O)C(C#N)=C(S)N2c2ccc(C)cc2)cc1OC (stereo unspecified)	n	n	n	n
O=C(NCCC1=CCCCC1)C1CCCN(c2nc3ccccc3o2)C1 (stereo unspecified)	n	96	n	n
O=c1oc2ccccc2cc1-c1csc(NN=C2CCCCC2)n1	x	n	n	n
Cc1ccc2nc(/N=C(\N)NC(=O)N3c4ccccc4Sc4ccccc43)nc(C)c2c1	x	x	8.7	x
Cc1nc(/N=C(\N)Nc2ccccc2)nc2ccccc12	n	n	n	n
SMILES	MRP resist rev	sEH inh	MRP-1 activ	sEH act
CCOC(=O)c1ccc(NC(=O)c2cc(OC)c(OC)c(OC)c2Br)cc1	x	x	n	x
O=C(COC(=O)[C@@H]1CC(O)CN1S(=O)(=O)c1ccccc1[N+](=O)[O-])Nc1ccc2ccccc2c1 (stereo partly specified)	x	x	n	x
CCn1c2ccccc2c2cc(CN3CCN(S(=O)(=O)Cc4ccccc4)CC3)ccc21	x	x	n	x
CC(C)c1ccc2c(c1)[C@H]1OCC[C@H]1[C@@H](c1cccs1)N2	x	x	n	x
Cn1nc(-c2ccccc2)c(C(=O)Nc2ccc(C(F)(F)F)cc2)c1Cl	x	n	n	n
CCOC(=O)c1sc(/N=C/c2ccc(O)cc2O)cc1C	x	x	n	x
Cc1cccc(OCc2nnc(SCC(=O)N3c4ccccc4Sc4ccc(Cl)cc43)o2)c1	x	x	n	x
Cc1oc(-c2ccccc2F)nc1CN1CCC(C(=O)NC2CCCCCCC2)CC1	n	91	n	n
Cc1ccc(OCc2nnc(SCC(=O)N3c4ccccc4Sc4ccc(Cl)cc43)o2)cc1	x	x	11	x
CC(C)(C)c1ccc(OCC(O)CSc2ncn[nH]2)cc1 (stereo unspecified)	n	n	6.8	n
CCN(CC)S(=O)(=O)c1ccc(O)c(NS(=O)(=O)c2ccccc2F)c1	x	x	n	x
COC(C#CCCN(C)C)(c1ccccc1)c1ccccc1	x	x	n	x
Cc1ccc(CNC(=O)C2CCCN(c3nc4ccccc4o3)C2)cc1 (stereo unspecified)	n	x	n	x
O=c1[nH]cc([N+](=O)[O-])cc1Br	x	x	n	x
COc1ccc(NC(=O)/C(C#N)=C/c2ccc(OCc3ccccc3F)cc2)cc1	x	x	n	x
CCCCc1nnc(NC(=O)CSc2nc(=O)cc(N)n2-c2cccc(C)c2)s1	n	n	6.0	n
NC(=O)c1ccc(-n2nnnc2SCc2ccc(F)cc2)cc1	n	x	n	x
CSc1ccc(NC(=O)N2CC=C(n3c(=O)[nH]c4ccccc43)CC2)cc1	x	x	n	x
CCN(CC(=O)NC(C)C)C(=O)c1ccc(Cl)cc1	x	x	6.0	x
Cc1nn(C)cc1C(C(=O)NC1CCCCC1)N(C(=O)Cc1cccs1)c1ccc(Cl)cc1 (stereo unspecified)	x	x	n	x
